Assay [1] has as its target T1, Mitogen-activated protein kinase kinase kinase 5 (Homo sapiens) (UniProt Q99683).
T1 sequence (whole entry): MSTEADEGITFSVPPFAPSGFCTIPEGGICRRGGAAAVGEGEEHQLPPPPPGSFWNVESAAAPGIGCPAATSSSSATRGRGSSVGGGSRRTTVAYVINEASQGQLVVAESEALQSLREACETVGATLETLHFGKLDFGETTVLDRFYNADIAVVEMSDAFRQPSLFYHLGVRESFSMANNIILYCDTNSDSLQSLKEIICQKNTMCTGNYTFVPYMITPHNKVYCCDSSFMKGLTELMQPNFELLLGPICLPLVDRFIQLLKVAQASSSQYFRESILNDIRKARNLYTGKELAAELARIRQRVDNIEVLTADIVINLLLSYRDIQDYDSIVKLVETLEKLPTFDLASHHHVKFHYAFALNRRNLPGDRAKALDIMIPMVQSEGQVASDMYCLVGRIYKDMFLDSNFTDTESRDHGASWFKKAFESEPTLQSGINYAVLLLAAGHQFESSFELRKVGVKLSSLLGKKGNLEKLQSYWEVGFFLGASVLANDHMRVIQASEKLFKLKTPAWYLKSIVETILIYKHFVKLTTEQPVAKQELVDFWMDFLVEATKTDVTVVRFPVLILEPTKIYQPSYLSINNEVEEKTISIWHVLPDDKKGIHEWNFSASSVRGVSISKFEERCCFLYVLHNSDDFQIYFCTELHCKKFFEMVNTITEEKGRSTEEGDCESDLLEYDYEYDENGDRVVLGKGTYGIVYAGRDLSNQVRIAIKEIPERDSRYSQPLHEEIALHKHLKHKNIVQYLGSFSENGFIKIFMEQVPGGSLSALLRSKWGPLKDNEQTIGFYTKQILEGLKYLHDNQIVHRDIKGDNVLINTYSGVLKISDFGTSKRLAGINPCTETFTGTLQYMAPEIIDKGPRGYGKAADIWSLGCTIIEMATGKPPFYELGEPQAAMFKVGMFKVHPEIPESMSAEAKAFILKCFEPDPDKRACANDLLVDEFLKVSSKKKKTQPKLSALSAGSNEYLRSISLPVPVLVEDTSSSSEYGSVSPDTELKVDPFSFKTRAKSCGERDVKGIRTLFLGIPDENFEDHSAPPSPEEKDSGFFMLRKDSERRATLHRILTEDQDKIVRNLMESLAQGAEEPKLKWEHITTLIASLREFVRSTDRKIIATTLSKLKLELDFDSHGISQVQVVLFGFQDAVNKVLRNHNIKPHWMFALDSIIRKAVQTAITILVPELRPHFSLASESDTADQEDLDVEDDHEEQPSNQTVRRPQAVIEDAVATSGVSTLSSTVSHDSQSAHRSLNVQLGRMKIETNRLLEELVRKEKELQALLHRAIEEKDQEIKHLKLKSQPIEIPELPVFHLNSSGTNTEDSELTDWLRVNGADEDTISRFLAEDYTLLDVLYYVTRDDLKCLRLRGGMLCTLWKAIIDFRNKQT
The settings on record: at 10 µM.

Assay [2] deals with Tyrosine-protein kinase ABL1 (Homo sapiens) (UniProt P00519). The settings on record: at 1 µM.
Assay [3] has the same target. As to conditions: at 10 µM; call rule not given here.
Assay [4] concerns the target Tyrosine-protein kinase ABL2 (Homo sapiens) (UniProt P42684). The settings on record: at 1 µM.
Assay [5] shares this target. The settings on record: at 10 µM.
For assay [6], the target named is T2, Aurora kinase A (Homo sapiens) (UniProt O14965).
T2 sequence (whole entry): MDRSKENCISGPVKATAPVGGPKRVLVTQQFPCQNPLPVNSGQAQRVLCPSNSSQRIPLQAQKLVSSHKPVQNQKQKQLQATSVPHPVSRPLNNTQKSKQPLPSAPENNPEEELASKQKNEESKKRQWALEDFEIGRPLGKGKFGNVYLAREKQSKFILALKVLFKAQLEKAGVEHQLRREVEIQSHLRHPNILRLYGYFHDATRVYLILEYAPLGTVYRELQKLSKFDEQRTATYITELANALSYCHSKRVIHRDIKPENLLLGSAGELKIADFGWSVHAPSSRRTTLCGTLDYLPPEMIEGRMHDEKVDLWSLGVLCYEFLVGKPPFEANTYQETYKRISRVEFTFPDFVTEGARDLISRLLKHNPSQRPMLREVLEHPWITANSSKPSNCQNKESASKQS
As to conditions: at 1 µM.

In assay [7] the target is T2, Aurora kinase A (Homo sapiens). The settings on record: at 10 µM.
In assay [8] the target is Aurora kinase B (Homo sapiens) (UniProt Q96GD4). The settings on record: at 1 µM.
Assay [9] shares this target. The settings on record: at 10 µM.
Assay [10] has as its target T3, Aurora kinase C (Homo sapiens) (UniProt Q9UQB9).
T3 sequence (whole entry): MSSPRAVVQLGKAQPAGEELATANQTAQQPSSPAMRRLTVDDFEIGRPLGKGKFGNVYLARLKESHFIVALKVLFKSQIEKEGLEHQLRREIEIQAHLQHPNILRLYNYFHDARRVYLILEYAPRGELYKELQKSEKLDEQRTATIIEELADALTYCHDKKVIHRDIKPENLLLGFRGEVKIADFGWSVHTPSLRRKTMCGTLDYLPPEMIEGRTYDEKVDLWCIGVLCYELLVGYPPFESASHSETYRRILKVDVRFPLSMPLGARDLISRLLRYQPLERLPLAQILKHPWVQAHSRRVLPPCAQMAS
As to conditions: at 1 µM.

In assay [11] the target is T3, Aurora kinase C (Homo sapiens). The settings on record: at 10 µM.
Assay [12] has as its target Tyrosine-protein kinase receptor UFO (Homo sapiens) (UniProt P30530). The settings on record: at 1 µM.
Assay [13] has the same target. The settings on record: at 10 µM.
For assay [14], the target named is Protein-tyrosine kinase 6 (Homo sapiens) (UniProt Q13882). The settings on record: at 1 µM.
For assay [15] the target is unchanged. The settings on record: at 10 µM.
The target in assay [16] is Tyrosine-protein kinase Blk (Homo sapiens) (UniProt P51451). The settings on record: at 1 µM.
The target is the same in assay [17]. The settings on record: at 10 µM.
The target in assay [18] is Tyrosine-protein kinase BTK (Homo sapiens) (UniProt Q06187). The settings on record: at 1 µM.
For assay [19] the target is unchanged. The settings on record: at 10 µM.
Assay [20] addresses T4, Protein kinase C zeta type (Homo sapiens) (UniProt Q05513).
T4 sequence (whole entry): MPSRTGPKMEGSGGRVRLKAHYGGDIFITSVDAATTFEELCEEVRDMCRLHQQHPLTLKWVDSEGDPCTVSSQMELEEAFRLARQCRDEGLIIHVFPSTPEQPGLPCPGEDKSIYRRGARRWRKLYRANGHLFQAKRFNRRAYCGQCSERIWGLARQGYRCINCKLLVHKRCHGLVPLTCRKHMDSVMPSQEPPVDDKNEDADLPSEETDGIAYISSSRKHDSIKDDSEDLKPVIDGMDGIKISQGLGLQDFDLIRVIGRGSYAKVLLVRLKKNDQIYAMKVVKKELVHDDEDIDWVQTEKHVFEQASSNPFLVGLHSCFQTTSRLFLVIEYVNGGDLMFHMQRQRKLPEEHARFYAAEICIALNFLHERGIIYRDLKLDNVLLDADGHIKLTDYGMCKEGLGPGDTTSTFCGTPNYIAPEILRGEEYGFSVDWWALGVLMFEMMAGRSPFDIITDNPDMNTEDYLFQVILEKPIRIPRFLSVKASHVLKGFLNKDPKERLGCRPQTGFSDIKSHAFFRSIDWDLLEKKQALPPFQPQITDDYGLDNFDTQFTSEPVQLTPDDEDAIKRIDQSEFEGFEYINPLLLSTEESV
As to conditions: at 1 µM.

The structures appear in SMILES notation.

Sequence of Aurora kinase B (Homo sapiens) (Q96GD4 whole entry): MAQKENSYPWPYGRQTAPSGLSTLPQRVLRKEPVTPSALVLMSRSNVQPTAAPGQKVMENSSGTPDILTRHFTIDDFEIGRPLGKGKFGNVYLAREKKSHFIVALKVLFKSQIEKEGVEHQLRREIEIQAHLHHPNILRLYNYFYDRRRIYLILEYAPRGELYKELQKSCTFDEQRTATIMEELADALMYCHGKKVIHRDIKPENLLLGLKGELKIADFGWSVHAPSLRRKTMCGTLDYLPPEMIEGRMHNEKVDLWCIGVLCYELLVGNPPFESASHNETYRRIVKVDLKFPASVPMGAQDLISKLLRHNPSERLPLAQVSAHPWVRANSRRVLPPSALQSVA
Sequence of Tyrosine-protein kinase ABL2 (Homo sapiens) (P42684 whole entry): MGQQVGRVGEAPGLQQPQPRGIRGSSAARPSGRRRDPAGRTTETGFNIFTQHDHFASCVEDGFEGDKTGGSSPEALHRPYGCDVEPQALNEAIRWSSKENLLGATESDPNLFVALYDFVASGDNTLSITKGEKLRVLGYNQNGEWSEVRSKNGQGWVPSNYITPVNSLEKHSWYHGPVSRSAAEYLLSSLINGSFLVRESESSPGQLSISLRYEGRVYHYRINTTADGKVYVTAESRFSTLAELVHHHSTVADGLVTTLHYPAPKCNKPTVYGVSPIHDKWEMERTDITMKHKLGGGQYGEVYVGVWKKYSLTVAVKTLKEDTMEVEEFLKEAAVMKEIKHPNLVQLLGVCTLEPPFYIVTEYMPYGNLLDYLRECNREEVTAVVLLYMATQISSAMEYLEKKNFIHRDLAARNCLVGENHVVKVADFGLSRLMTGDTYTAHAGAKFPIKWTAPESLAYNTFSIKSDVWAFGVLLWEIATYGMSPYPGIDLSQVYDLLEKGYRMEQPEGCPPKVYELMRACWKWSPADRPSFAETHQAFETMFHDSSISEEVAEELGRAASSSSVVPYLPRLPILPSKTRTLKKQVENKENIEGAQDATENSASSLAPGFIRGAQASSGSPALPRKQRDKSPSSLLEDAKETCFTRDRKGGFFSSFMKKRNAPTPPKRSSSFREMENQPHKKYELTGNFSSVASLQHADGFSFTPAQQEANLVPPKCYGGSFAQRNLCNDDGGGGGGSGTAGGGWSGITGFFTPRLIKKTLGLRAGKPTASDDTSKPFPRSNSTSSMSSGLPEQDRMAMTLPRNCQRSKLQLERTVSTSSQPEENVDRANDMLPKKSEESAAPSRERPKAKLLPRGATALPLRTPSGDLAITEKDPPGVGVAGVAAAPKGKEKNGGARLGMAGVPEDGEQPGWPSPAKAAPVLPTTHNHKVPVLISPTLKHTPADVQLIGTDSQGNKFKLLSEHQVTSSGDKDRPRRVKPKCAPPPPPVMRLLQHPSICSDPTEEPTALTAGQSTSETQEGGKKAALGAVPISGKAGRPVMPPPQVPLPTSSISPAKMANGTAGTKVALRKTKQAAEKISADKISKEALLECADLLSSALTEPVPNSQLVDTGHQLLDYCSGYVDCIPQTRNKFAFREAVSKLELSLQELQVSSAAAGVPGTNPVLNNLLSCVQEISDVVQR
Sequence of Protein-tyrosine kinase 6 (Homo sapiens) (Q13882 whole entry, looked up): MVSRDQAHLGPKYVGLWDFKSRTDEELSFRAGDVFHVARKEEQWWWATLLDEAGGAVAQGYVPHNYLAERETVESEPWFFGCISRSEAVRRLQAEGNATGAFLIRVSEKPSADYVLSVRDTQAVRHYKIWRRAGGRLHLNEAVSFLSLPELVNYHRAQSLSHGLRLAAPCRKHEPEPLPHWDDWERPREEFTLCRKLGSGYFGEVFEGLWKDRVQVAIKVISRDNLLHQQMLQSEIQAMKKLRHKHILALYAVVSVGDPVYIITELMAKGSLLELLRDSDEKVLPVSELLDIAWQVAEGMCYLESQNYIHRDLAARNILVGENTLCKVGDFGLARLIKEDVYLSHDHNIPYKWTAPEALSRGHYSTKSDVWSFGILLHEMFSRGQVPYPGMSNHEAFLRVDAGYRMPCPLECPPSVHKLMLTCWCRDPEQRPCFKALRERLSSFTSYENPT
Sequence of Tyrosine-protein kinase receptor UFO (Homo sapiens) (P30530 whole entry): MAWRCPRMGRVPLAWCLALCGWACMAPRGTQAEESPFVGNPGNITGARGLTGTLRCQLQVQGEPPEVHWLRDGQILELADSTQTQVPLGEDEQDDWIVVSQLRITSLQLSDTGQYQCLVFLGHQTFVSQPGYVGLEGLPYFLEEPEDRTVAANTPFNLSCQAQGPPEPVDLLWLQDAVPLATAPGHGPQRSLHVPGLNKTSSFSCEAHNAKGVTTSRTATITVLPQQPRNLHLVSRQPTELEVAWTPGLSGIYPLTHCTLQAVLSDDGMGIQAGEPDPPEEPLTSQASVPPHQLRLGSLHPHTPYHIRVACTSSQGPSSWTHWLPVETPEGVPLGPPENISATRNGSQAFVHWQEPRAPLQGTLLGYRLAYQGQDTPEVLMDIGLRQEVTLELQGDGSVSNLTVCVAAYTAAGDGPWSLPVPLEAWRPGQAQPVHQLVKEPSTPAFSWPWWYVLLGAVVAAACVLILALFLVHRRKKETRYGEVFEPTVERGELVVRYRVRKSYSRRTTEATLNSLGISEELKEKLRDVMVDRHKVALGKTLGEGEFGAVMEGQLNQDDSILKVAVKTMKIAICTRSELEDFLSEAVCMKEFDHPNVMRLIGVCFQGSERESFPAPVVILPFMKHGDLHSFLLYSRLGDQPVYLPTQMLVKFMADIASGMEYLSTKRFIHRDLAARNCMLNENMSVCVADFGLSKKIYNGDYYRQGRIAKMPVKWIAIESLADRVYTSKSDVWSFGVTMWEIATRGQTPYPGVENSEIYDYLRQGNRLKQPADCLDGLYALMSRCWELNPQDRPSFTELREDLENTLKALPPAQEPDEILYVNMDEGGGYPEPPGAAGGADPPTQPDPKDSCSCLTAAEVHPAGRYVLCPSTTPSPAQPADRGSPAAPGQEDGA
Sequence of Tyrosine-protein kinase ABL1 (Homo sapiens) (P00519 whole entry): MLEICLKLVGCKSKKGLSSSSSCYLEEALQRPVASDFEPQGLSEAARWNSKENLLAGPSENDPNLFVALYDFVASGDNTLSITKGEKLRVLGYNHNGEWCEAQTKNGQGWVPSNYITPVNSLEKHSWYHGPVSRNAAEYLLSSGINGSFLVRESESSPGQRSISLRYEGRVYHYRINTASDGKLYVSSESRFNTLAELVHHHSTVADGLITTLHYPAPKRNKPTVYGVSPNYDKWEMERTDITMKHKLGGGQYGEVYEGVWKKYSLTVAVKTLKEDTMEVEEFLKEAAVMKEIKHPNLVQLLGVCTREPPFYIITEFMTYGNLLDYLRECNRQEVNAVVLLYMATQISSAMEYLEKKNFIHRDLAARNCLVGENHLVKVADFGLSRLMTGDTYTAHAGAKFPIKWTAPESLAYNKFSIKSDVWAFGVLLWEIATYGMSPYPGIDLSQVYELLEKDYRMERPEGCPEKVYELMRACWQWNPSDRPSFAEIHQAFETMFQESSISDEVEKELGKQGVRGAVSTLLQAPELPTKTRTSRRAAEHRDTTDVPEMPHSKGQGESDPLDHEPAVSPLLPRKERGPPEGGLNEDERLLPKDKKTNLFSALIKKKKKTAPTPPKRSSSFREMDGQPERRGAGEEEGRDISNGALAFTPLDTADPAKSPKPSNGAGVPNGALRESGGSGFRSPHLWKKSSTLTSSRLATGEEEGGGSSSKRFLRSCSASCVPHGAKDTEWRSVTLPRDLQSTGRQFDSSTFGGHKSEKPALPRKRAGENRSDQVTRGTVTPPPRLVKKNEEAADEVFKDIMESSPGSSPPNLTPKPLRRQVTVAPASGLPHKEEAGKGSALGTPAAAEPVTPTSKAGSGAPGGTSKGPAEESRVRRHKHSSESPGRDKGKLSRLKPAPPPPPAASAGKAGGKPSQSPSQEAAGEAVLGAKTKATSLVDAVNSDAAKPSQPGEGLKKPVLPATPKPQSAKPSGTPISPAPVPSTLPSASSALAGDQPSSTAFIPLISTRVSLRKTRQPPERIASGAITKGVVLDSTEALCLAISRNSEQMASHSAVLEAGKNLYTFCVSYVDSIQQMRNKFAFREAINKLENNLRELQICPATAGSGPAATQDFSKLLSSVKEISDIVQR
Sequence of Tyrosine-protein kinase BTK (Homo sapiens) (Q06187 whole entry): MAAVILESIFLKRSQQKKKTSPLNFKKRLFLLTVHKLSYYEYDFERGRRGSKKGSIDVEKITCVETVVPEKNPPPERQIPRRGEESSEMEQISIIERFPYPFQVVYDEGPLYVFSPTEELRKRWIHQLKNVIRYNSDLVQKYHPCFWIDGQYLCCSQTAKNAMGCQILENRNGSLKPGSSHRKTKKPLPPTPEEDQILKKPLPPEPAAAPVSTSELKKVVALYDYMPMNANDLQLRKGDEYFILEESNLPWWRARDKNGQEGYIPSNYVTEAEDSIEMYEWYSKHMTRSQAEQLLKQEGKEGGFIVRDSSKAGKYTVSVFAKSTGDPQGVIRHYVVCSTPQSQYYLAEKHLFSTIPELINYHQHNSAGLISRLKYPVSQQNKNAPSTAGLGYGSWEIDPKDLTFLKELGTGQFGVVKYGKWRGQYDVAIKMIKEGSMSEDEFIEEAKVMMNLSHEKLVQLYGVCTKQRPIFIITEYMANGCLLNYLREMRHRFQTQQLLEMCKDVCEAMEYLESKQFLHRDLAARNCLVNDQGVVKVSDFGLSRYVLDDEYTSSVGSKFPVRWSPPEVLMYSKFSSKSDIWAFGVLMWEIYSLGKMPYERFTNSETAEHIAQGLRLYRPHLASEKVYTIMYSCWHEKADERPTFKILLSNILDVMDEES

Regarding `CCN(CC)CCNC(=O)c1c(C)[nH]c(/C=C2\C(=O)Nc3ccc(Cl)cc32)c1C`, the residual activity in [1] stood at 43%; in assay [2] it was 23%; in assay [3] it was 0%; in assay [4], 47%; in [5] it was 7%; in [6], 47%. Besides, the residual activity was 30% in assay [7]; 7% in assay [8]; 1% in [9]; 38% in assay [10]; 5% in assay [11]; 9% in assay [12]. Moreover, the residual activity amounted to 1% in assay [13]; 65% in [14]; 11% in assay [15]; 1% in assay [16]; 0% in [17].
Take `Nc1ncnc2c1cnn2-c1ccccc1`: the residual activity in assay [1] stood at 101%; in [2], 100%; in assay [3], 76%; in assay [7] it was 95%; in assay [9], 68%; in [10] it was 97%. The residual activity came out at 53% in assay [11]; 98% in assay [14]; 96% in assay [15]; 94% in assay [18]; 99% in assay [19]; 88% in [17].
Consider `NC(=O)Nc1sc(-c2ccc(F)cc2)cc1C(N)=O`, for which the residual activity in assay [20] is 114% (inactive); in assay [2] it was 63%; in [3], 32%; in [4] it was 71%; in assay [5], 19%; in assay [6], 32%. Further, the residual activity in assay [7] worked out at 3%; in assay [8] it was 1%; in assay [9], 2%; in assay [10] it was 9%; in assay [11], 3%; in [12] it was 77%. Also, the residual activity in assay [13] worked out at 24%; in [14] it was 77%; in [15] it was 26%; in assay [18], 38%; in assay [19], 1%; in [16], 39%. Also, the residual activity in assay [17] stood at 4%.
Regarding `O=C(CCCc1ccc(-c2ccccc2F)cc1)Nc1ccc(O)cc1`, the residual activity was determined as 105% in [1]; 110% in assay [2]; 105% in [4]; 86% in assay [5]; 130% in [6]; 102% in assay [7]. Besides, the residual activity came out at 107% in assay [8]; 91% in assay [9]; 97% in assay [10]; 92% in [11]; 105% in assay [12]; 100% in assay [13]. The residual activity stood at 104% in assay [14], 96% in [15], 106% in [18] and 95% in [19].
On to `O=C1Nc2ccc(Cl)cc2/C1=C/c1cc(Cl)c(O)c(Cl)c1`, for which the residual activity in assay [1] was found to be 87%; in assay [2], 77%; in assay [3], 42%; in assay [4], 80%; in [5] it was 42%; in [6], 57%. Moreover, the residual activity turned out to be 24% in assay [7]; 51% in assay [8]; 2% in [9]; 96% in assay [10]; 65% in [11]; 71% in assay [12]. For the same molecule, the residual activity worked out at 46% in [13]; 84% in [14]; 65% in [15]; 95% in [18]; 70% in [19]; 96% in [16]. The residual activity in assay [17] was determined as 50%.
For `CC(C)c1nn(-c2c(Cl)cccc2Cl)c2nc(Cc3ccc(OCCO)cc3)[nH]c(=O)c12`, the residual activity in [1] was 90%; in [2], 97%; in assay [3], 80%; in [4], 89%; in assay [5], 64%; in [6], 83%. The residual activity in assay [7] was 82%; in assay [8] it was 69%; in assay [9], 58%; in [10] it was 85%; in assay [11] it was 90%; in assay [12], 90%. Further, the residual activity worked out at 87% in [13]; 87% in [18]; 97% in assay [19]; 92% in assay [16]; 76% in assay [17].

The values are drawn from ChEMBL document CHEMBL2218924, “A broad activity screen in support of a chemogenomic map for kinase signalling research and drug discovery” (Biochem J, 2013).
